The values below come from the supplement of paper PMC10338343.

± gives the standard deviation.

One assay relates to MILI (PIWIL2) piRISC loaded with L1MC piRNA (26 nt). As to the kind of experiment: pre-steady-state target cleavage rate (min^-1); guide: L1MC piRNA 5'p-UAACUAAAUACUAUGCAAGCUGUAGG; MIWI and MILI are mouse PIWI proteins and EfPiwi is from a freshwater sponge; tags in brackets are library labels; higher = faster piRNA-guided slicing of the target. As to conditions: auxiliary factor: 500 nM mouse GTSF1. Put shortly:
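Cleave-'n-Seq reactions paired 0.1 nM transcribed, DNA-blocked target RNA library with 1 nM active affinity-purified piRISC holding one synthetic guide, plus or minus 500 nM GTSF1 partner protein, in HEPES–potassium acetate buffer at 33 °C for 0–8 or 0–960 min. After sequencing of uncleaved targets and normalisation to depth and weakly complementary targets, the pre-steady-state cleavage rate was taken from a burst-and-steady-state fit. Three trials were pooled, and k3 was capped at 0.0001 min^-1.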
For UCCUGGAUCUGGUUGCAUAGUAUUUAGUUA, the “pre-steady-state target cleavage rate” value came to 0.158 ± 0.014.
Regarding UCCUGGUACAGGUUGCAUACUAUUUAGUUA, the “pre-steady-state target cleavage rate” value is 0.111 ± 0.033.
UCCUCCUACCAGCUUGCAUAGUAUUUAGUUA: the “pre-steady-state target cleavage rate” value is 0.275 ± 0.017.
In the case of UCCUCGUACAGCUUGCUUAGUAUUUAGUUA, the “pre-steady-state target cleavage rate” value was determined as 0.286 ± 0.016.
Still for that read-out and setting: as for UCCUCCUACAGGUUGCAUAGUAUUUAGUAA, the figure is 0.233 ± 0.017.
As to UCCUGGAUCUGCUUGCAUUGUAUUUAGUUA, the “pre-steady-state target cleavage rate” value was determined as 0.159 ± 0.015.
The same measure, in the same setting: as for UCCUGGAACAGCAUGCAUAGUAAUUAGUUA, the figure is 0.225 ± 0.017; as for UCCUGGUACAGCUUCAUAGUAUUUAGUUA, 0.209 ± 0.027; as for UCCUGCUACAGCAUGCAUUGUAUUUAGUUA, 0.213 ± 0.02.
For UCCUGGAACAGACUUGCAUAGUAUUUAGUUA, the “pre-steady-state target cleavage rate” value worked out at 0.217 ± 0.014.
Same read-out and setting: as for UCCUGGAACAGCUUGCAUAGUAUUUAAGUUA, the figure is 0.195 ± 0.029; as for UCCUCCUACAGCUUGCUUAGUAUUUAGUAA, 0.203 ± 0.017; as for UCCUGGAUCAGCUUGCAUAGUCUUUAGUUA, 0.191 ± 0.011.
Still for that read-out and setting: as for UCCUGGAUCAGCUAGCAUAGUAUUUAGUUA, the figure is 0.236 ± 0.012.
On to UCCUGGAAGAGCUAGCAUAGUAUUUAGUUA, for which the “pre-steady-state target cleavage rate” value amounted to 0.212 ± 0.016.
Consider UCCUGGAACUGCUUGCAUAGUAUUUAGUUA, for which the “pre-steady-state target cleavage rate” value is 0.228 ± 0.016.

The same assay, now with this note: auxiliary factor: none (no GTSF1).
As to UCCUGGAUGAGCUUGCGUAGUAUUUAGUUA, the “pre-steady-state target cleavage rate” value came out at 0.0108 ± 0.0025.
Same read-out and setting: as for UCCUGGAUCAGCUUGCAUAGUUUUUAGUUA, the figure is 0.00873 ± 0.0021; as for UCCUGGUACAGCAUGCAUUGUAUUUAGUUA, 0.0119 ± 0.0038.
In the case of UCCUGGUAAAGCUUGCAUAGUAUUUAGUUA, the “pre-steady-state target cleavage rate” value was determined as 0.00996 ± 0.0023.
Same read-out and setting: as for UCCUCUCUACAGCUUGCAUAGUAUUUAGUUA, the figure is 0.00895 ± 0.0022.
On the same count and under the same terms, as for UCCUGGAUGUGGAUGCAUAGUAUUUAGUUA, the figure is 0.00877 ± 0.0027; as for UCCUGGAUCAGUCUUGCAUAGUAUUUAGUUA, 0.0108 ± 0.0023; as for UCCUGGUACAGCUUGCAUAGUAUUAAGUUA, 0.00423 ± 0.0038.
As for UCCUGGAUCAGCUUGCAUAGUAUUUAGUGUA, the “pre-steady-state target cleavage rate” value was 0.00832 ± 0.0026.
Same read-out and setting: for UCCUGGAUGUGCUUUGCAUAGUAUUUAGUUA the value was 0.0132 ± 0.0033.
Still for that read-out and setting: as for UCCUGGUUGAGCUUGCAUAGUAUUUAGUUA, the figure is 0.0113 ± 0.0033; as for UCCUCGUACAGCUUGCAUAGUAUUUUGUUA, 0.00289 ± 0.0028.
On to UCCUCCUAGAGCUUGCAUAGUAUAUAGUUA, for which the “pre-steady-state target cleavage rate” value amounted to 0.00315 ± 0.0025.
Same read-out and setting: as for UCCUGGAUGAGCUUGCAUAGUAUGUUAGUUA, the figure is 0.0093 ± 0.0029; as for UCCUGGAUCAGCUUGGCAUAGUAUUUAGUUA, 0.00341 ± 0.0025.
On to UCCUGGUAGAGCUUGCAUAGUAUUUUGUUA, for which the “pre-steady-state target cleavage rate” value came out at 0.00365 ± 0.003.
On the same count and under the same terms, as for UCCUGCAUCAGCUUGCAUAGUAUUUAGUAA, the figure is 0.00464 ± 0.0032; as for UCCUGGAUGUCGAUGCAUAGUAUUUAAGUUA, 0.00656 ± 0.0024.
As to UCCUGGAUCUAGCUUGCAUAGUAUUUAGUUA, the “pre-steady-state target cleavage rate” value came out at 0.00722 ± 0.0025.
For UCCUGGAUCAGCUUGCAUAGUAUUUAUUUA, the “pre-steady-state target cleavage rate” value is 0.00658 ± 0.0024.
As for UCCUGGAUGAGCUUGCAUAGUAUUUAGUAA, the “pre-steady-state target cleavage rate” value was determined as 0.00773 ± 0.0026.
Still for that read-out and setting: for UCCUGCAUACAGCUUGCAUAGUAUUUAGUUA the value was 0.0104 ± 0.0034.
Take UCCUGCUACAGCUUGCUUAGUUUUUAGUUA: the “pre-steady-state target cleavage rate” value was 0.00366 ± 0.0015.
For UCCUGCUACAGCUUGCAUGGUAUUUAGUUA, the “pre-steady-state target cleavage rate” value was 0.0121 ± 0.0029.
Still for that read-out and setting: for UCCUGGAUCUGGUUGCAUAGUAUUUAGUUA the value was 0.0105 ± 0.0029; for UCCUGGUACAGGUUGCAUACUAUUUAGUUA, 0.00543 ± 0.0028; for UCCUCCUACCAGCUUGCAUAGUAUUUAGUUA, 0.00841 ± 0.0025.
Turning to UCCUCGUACAGCUUGCUUAGUAUUUAGUUA, the “pre-steady-state target cleavage rate” value came out at 0.00785 ± 0.0024.
On the same count and under the same terms, for UCCUCCUACAGGUUGCAUAGUAUUUAGUAA the value was 0.00603 ± 0.0015.
On the same count and under the same terms, as for UCCUGGAUCUGCUUGCAUUGUAUUUAGUUA, the figure is 0.00477 ± 0.0023; as for UCCUGGAACAGCAUGCAUAGUAAUUAGUUA, 0.00873 ± 0.0024.
The same measure, in the same setting: for UCCUGGUACAGCUUCAUAGUAUUUAGUUA the value was 0.00866 ± 0.0031; for UCCUGCUACAGCAUGCAUUGUAUUUAGUUA, 0.00734 ± 0.0026; for UCCUGGAACAGACUUGCAUAGUAUUUAGUUA, 0.00682 ± 0.0024.
For UCCUGGAACAGCUUGCAUAGUAUUUAAGUUA, the “pre-steady-state target cleavage rate” value turned out to be 0.00781 ± 0.0028.
UCCUCCUACAGCUUGCUUAGUAUUUAGUAA: the “pre-steady-state target cleavage rate” value was found to be 0.0037 ± 0.0021.
As for UCCUGGAUCAGCUUGCAUAGUCUUUAGUUA, the “pre-steady-state target cleavage rate” value worked out at 0.00789 ± 0.0024.
The same measure, in the same setting: for UCCUGGAUCAGCUAGCAUAGUAUUUAGUUA the value was 0.00845 ± 0.0024.
As to UCCUGGAAGAGCUAGCAUAGUAUUUAGUUA, the “pre-steady-state target cleavage rate” value is 0.00677 ± 0.0024.
As to UCCUGGAACUGCUUGCAUAGUAUUUAGUUA, the “pre-steady-state target cleavage rate” value was found to be 0.00612 ± 0.002.
